Drawing on the supplement of paper PMC10681739, this text covers ETS1 binding intensity for 18 sequences.

Experiment [1] addresses T1, ETS1 (UniProt P14921).
T1 sequence: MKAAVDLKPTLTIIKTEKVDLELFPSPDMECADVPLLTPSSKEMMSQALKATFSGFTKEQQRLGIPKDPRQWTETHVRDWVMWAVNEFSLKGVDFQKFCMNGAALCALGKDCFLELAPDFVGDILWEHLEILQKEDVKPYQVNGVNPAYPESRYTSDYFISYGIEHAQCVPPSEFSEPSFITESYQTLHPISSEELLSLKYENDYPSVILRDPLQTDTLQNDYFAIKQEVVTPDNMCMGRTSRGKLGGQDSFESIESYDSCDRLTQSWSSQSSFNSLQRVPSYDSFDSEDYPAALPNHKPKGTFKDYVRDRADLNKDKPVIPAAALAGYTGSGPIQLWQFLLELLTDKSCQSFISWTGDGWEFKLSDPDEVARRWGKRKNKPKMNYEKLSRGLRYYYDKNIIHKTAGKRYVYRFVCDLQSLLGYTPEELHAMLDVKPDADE
In words: ETS1 binding intensity (PBM fluorescence), ETS1 alone (arbitrary fluorescence units); higher = stronger binding. Particulars: ETS1 concentration 1 nM; RUNX1 concentration 0 nM.

For experiment [2], the target named is T1, ETS1. In words: ETS1 binding intensity (PBM fluorescence) in presence of RUNX1, normalised to ETS1-only experiment (arbitrary fluorescence units); higher = stronger binding. Particulars: ETS1 concentration 1 nM; RUNX1 concentration 25 nM.

In the case of GAAGTGATGTTAGACGGATGTGGGTGGTGCCTCCGG, the ETS1 binding intensity with ETS1 [1] stood at 1620; with ETS1 [2], 2790.

For TGTTGCACATGTTCAGGATGTGGTAGACAGCTTTCA, the ETS1 binding intensity with ETS1 [1] stood at 1410; with ETS1 [2], 3040.

For CCGCCCACTTCCGTGTGGCCGCCGATTGGTTTTGCC, the ETS1 binding intensity was determined as 491 with ETS1 [1] and 516 with ETS1 [2].

Consider CTGGCCAGCTCCCACGGATGTGGTAGGCAGGCAGCA, for which the ETS1 binding intensity with ETS1 [1] is 965; with ETS1 [2], 1430.

Turning to GAACATGGTCTCCGCTTCCGCCGCAACCTCGGCCTT, the ETS1 binding intensity worked out at 525 with ETS1 [1] and 744 with ETS1 [2].

Regarding ACAGGTTCAGGAAGCGGCCGTGGTTGTTAGTGGTGT, the values for the ETS1 binding intensity in the experiment with ETS1 [1] and with ETS1 [2] were 718 and 639, respectively.

For the sequence GACGCTCTCTTCCTGTCTTTGTGGCTCCAGAAAGGC, the ETS1 binding intensity in the experiment with ETS1 [1] was determined as 830; in the experiment with ETS1 [2], 630.

As for TTGAAAAGGAAGTTCATTTGTACTGAGGTGGTTTTA, the ETS1 binding intensity with ETS1 [1] came out at 602; with ETS1 [2] it was 698.

For the sequence CAACTCACATCCTCTGGCAACAACCACTAATCCACT, the figures for the ETS1 binding intensity with ETS1 [1] and with ETS1 [2] were 460 and 525, respectively.

As to GACAGGATACAAGAATTCCGCGGACTGCCGCAGTCG, the ETS1 binding intensity worked out at 642 with ETS1 [1] and 649 in the experiment with ETS1 [2].

Consider ATCAAAGAACGGATATTGCTGTGACACCGCGGGGAC, for which the ETS1 binding intensity in the experiment with ETS1 [1] stood at 1380; with ETS1 [2], 1560.

Consider AGCCCTCTGCAACTTCCCGGCCCCACAGCCCCACCC, for which the ETS1 binding intensity with ETS1 [1] amounted to 678; with ETS1 [2], 575.

Turning to TAACTTGAACTTCCTTTTGACCACCTGTACGGTATA, the ETS1 binding intensity worked out at 497 in the experiment with ETS1 [1] and 462 in the experiment with ETS1 [2].

As to CAAAGGGGAACGAGGAAACCGCCAGGGGCGGGGCGG, the ETS1 binding intensity stood at 485 with ETS1 [1] and 475 in the experiment with ETS1 [2].

GCTTTGCAGTTTCCTCTGTGGAACACCACACACAGT: the ETS1 binding intensity with ETS1 [1] was determined as 418; in the experiment with ETS1 [2], 494.

In the case of ACAGTTTCCTTGCTGTGATGTCAGCCCCCGCCGCAG, the ETS1 binding intensity in the experiment with ETS1 [1] turned out to be 709; with ETS1 [2], 682.

AGCGGATTCCGGACATAACAATCTACAGCGGTCTTA: the ETS1 binding intensity in the experiment with ETS1 [1] was determined as 444; with ETS1 [2], 417.

Regarding CGCCGGACGTAGTGACGTAGCGCGCAGCCGCAGCGG, the ETS1 binding intensity with ETS1 [1] came out at 442; with ETS1 [2] it was 476.
